# Test results as given in PubChem BioAssay (Tox21).
# Where “and” joins values, the source holds several entries; their conditions need not be identical. Equal entries are not always repeated. Results filed as inconclusive are left out. Calls of active or inactive are those of the source. Calls come from the whole dose curve; as a rule, active = well fitted curve in the direction sought with a large enough effect in the repeat runs; inconclusive = weak or mixed curves; inactive = no such curve, though single readings can be large; an effect the other way counts as inactive or inconclusive.
# Assay: Caspase-3/7 induction in HepG2 cells by small molecules, qHTS assay (AID 1346978); note: nearly all actives have a fitted effect of over 15% in size
# Details: HepG2 caspase-3/7 activation, Caspase-Glo luminescence, 17 h; series mostly up to 92.4 µM; caspase activation: at the top concentration
# How it was run: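 Wild-type HepG2 cells (2,000/well) were settled 5 h at 37 C, 5% CO2, then exposed to compounds in DMSO for 17 h. Caspase-3/7 activity was read by luminescence 30 min after adding Caspase-Glo 3/7 reagent at room temperature.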
# % is set by controls: 0 for no effect and ±100 for the full control effect; potency is the fitted concentration of half-maximal effect.
SMILES,caspase activation,Potency
CN1CCc2cc(Cl)c(O)cc2[C@H]2c3ccccc3CC[C@@H]21,1.31% [at 42.5 µM] (inactive),–
CN(C)CCc1c[nH]c2ccccc12,5.67% (inactive),–
CCN(CC)CCN1C(=O)CN=C(c2ccccc2F)c2cc(Cl)ccc21,-2.07% [at 42.5 µM] (inactive),–
O=C1C[C@@H]2OCC=C3CN4CC[C@]56c7ccccc7N1[C@H]5[C@H]2[C@H]3C[C@H]46,0.566% [at 42.5 µM] (inactive),–
N#Cc1c[nH]cc1-c1cccc2c1OC(F)(F)O2,–,12.2 µM (active)
O=C1C(Cl)=C(Cl)C(=O)C(Cl)=C1Cl,–,inactive
CC1=C2C[C@H]3[C@@H](CC=C4C[C@@H](O)CC[C@@]43C)[C@@H]2CC[C@]12O[C@@H]1C[C@H](C)CN[C@H]1[C@H]2C,7.9% [at 42.5 µM] (inactive),–
CO/N=C(\C(=O)OC)c1ccccc1CO/N=C(\C)c1cccc(C(F)(F)F)c1,-6.02% (inactive),–
C#CCC1=C(C)C(OC(=O)C2C(C=C(C)C)C2(C)C)CC1=O (stereo unspecified),-2.01% (inactive),–
CCOP(=O)(OCC)Oc1nc(Cl)c(Cl)cc1Cl,-2.61% (inactive),–
CCCC[N+]1(C)CCCC1 (tested in a mixture with another compound),-3.3% (inactive),–
c1ccc(N=NNc2ccccc2)cc1,-5.16% (inactive),–
C[C@]12Cc3cn[nH]c3C[C@@H]1CC[C@@H]1[C@@H]2CC[C@@]2(C)[C@H]1CC[C@]2(C)O,1.73% [at 42.5 µM] (inactive),–
Nc1ccc(N=Nc2ccccc2)cc1,-12.9% (inactive),–
c1csc(-c2ccc(-c3cccs3)s2)c1,-4.11% (inactive),–
COc1ccc2c(c1OC)C(=O)O[C@@H]2[C@H]1c2cc3c(cc2CCN1C)OCO3,0.664% (inactive),–
CN1C2CCC(C)(C)C1CC(OC(=O)C(O)(c1cccs1)c1cccs1)C2 (stereo unspecified),-2.29% [at 42.5 µM] (inactive),–
COP(=O)(OC)Oc1ccc([N+](=O)[O-])cc1,-0.754% (inactive),–
CC(C)(C)c1ccc(OP(=O)(Oc2ccccc2)Oc2ccccc2)cc1,-2.05% (inactive),–

SMILES,caspase activation,Potency
C=Cc1cccc(CCl)c1,0.88% [at 240 µM] (inactive),–
C[C@H]1[C@H](c2ccc(Cl)cc2)SC(=O)N1C(=O)NC1CCCCC1,-4.01% (inactive),–
Clc1ccc(C(c2ccc(Cl)cc2)C(Cl)Cl)cc1,4.58% (inactive),–
CSC1=N[C@@](C)(c2ccccc2)C(=O)N1Nc1ccccc1,-3.01% (inactive),–
ClC1=C(Cl)[C@]2(Cl)[C@@H]3[C@H]4C[C@H]([C@@H]5O[C@H]45)[C@@H]3[C@@]1(Cl)C2(Cl)Cl,0.218% (inactive),–
S=C=NCCc1ccccc1,8.11% (inactive),–
Oc1ccc([C@H]2CNCc3c2ccc(O)c3O)cc1O,-1.25% [at 42.5 µM] (inactive),–
Cc1ccccc1OP(=O)(Oc1ccccc1C)Oc1ccccc1C,1.35% (inactive),–
CCOP(=S)(NC(C)C)Oc1ccccc1C(=O)OC(C)C (stereo unspecified),9.6% (inactive),–
O=[N+]([O-])c1cccc2cccc([N+](=O)[O-])c12,-0.221% (inactive),–
CCN(CC)Cc1nccn1-c1ccc([N+](=O)[O-])cc1C(=O)c1ccccc1Cl,0.928% [at 42.5 µM] (inactive),–
Cc1cc(C2CC2)nc(Nc2ccccc2)n1,-1.19% (inactive),–
FC(F)C(F)(F)OCC(Cn1cncn1)c1ccc(Cl)cc1Cl (stereo unspecified),9.84% (inactive),–
Cc1ccc2cc3c(ccc4ccccc43)c3c2c1CC3,–,6.13 µM (active)
Oc1ccc2[nH]cc(CCCCN3CC=C(c4ccccc4)CC3)c2c1,1.84% [at 42.5 µM] (inactive),–
CCN(CC)CCc1c[nH]c2ccccc12,3.44% (inactive),–
c1ccc(Nc2ccc(Nc3ccccc3)cc2)cc1,-3.45% (inactive),–
CCOP(=O)(Sc1ccccc1)Sc1ccccc1,-0.713% (inactive),–

# Assay: Caspase-3/7 induction in CHO-K1 cells by small molecules, qHTS cell viability counter screen (AID 1346979); note: nearly all actives have a fitted effect of over 35% in size
# Details: CellTiter-Fluor fluorescence, 17 h; series mostly up to 92.4 µM; activity change, negative = cytotoxicity: at the top concentration
# How it was run: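 Wild-type CHO-K1 cells were seeded at 1,500 per well, rested 5hr at 37 C, then exposed to compounds in DMSO. After 16hr, CellTiter-Fluor reagent was added and fluorescence read 1hr later as the viability measure.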
SMILES,"activity change, negative = cytotoxicity",Potency
CN(C)CCc1c[nH]c2ccccc12,6.21% (inactive),–
CCN(CC)CCN1C(=O)CN=C(c2ccccc2F)c2cc(Cl)ccc21,5.56% [at 42.5 µM] (inactive),–
N#Cc1c[nH]cc1-c1cccc2c1OC(F)(F)O2,–,48.6 µM (active)
O=S1OCC2C(CO1)C1(Cl)C(Cl)=C(Cl)C2(Cl)C1(Cl)Cl (stereo unspecified),–,61.2 µM (active) and 68.5 µM (active)
O=C1C(Cl)=C(Cl)C(=O)C(Cl)=C1Cl,–,24.2 µM (active) and 24.3 µM (active)
CCCCCCC[CH2][Sn]([Cl])([Cl])[CH2]CCCCCCC,–,54.4 µM (active)
CO/N=C(\C(=O)OC)c1ccccc1CO/N=C(\C)c1cccc(C(F)(F)F)c1,–,0.137 µM (active)
CCCC[N+]1(C)CCCC1 (tested in a mixture with another compound),–,61.9 µM (active)
c1ccc(N=NNc2ccccc2)cc1,–,56.4 µM (active)
Nc1ccc(N=Nc2ccccc2)cc1,–,29.8 µM (active)
c1csc(-c2ccc(-c3cccs3)s2)c1,-4.81% (inactive),–
COc1ccc2c(c1OC)C(=O)O[C@@H]2[C@H]1c2cc3c(cc2CCN1C)OCO3,–,21.5 µM (active)
CN1C2CCC(C)(C)C1CC(OC(=O)C(O)(c1cccs1)c1cccs1)C2 (stereo unspecified),-4.6% [at 42.5 µM] (inactive),–
COP(=O)(OC)Oc1ccc([N+](=O)[O-])cc1,-5.89% (inactive),–
C=Cc1cccc(CCl)c1,4.29% [at 240 µM] (inactive),–
CSC1=N[C@@](C)(c2ccccc2)C(=O)N1Nc1ccccc1,–,8.63 µM (active)
Oc1ccc([C@H]2CNCc3c2ccc(O)c3O)cc1O,–,29.8 µM (active)
CCOP(=S)(NC(C)C)Oc1ccccc1C(=O)OC(C)C (stereo unspecified),–,61.1 µM (active)
O=[N+]([O-])c1cccc2cccc([N+](=O)[O-])c12,0.741% (inactive),–
CCN(CC)Cc1nccn1-c1ccc([N+](=O)[O-])cc1C(=O)c1ccccc1Cl,-12.8% [at 42.5 µM] (inactive),–
FC(F)C(F)(F)OCC(Cn1cncn1)c1ccc(Cl)cc1Cl (stereo unspecified),–,48.3 µM (active)
Cc1ccc2cc3c(ccc4ccccc43)c3c2c1CC3,2.61% [at 42.5 µM] (inactive),–
CCN(CC)CCc1c[nH]c2ccccc12,-9.49% (inactive),–
c1ccc(Nc2ccc(Nc3ccccc3)cc2)cc1,–,48.4 µM (active)
